The experiment has as its target RUNX1 (UniProt Q01196). The experiment can be described thus: RUNX1 binding intensity (PBM fluorescence), RUNX1 alone (arbitrary fluorescence units); higher = stronger binding. As to conditions: RUNX1 concentration 2 nM; ETS1 concentration 0 nM. As for the experimental part:
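Cooperative gcPBM on 36-bp genomic probes with neighbouring ETS1 and RUNX1 sites. Recombinant human RUNX1 (2 nM) was incubated alone or with ETS1 (25 nM) and detected with anti-RUNX1 antibody plus Alexa488 secondary. Values are medians over 4 replicate spots; the RUNX1+ETS1 data were normalised to the RUNX1-only data. The probes sit in constant array flanks that are not printed.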
Sequence of RUNX1 (Q01196 whole entry): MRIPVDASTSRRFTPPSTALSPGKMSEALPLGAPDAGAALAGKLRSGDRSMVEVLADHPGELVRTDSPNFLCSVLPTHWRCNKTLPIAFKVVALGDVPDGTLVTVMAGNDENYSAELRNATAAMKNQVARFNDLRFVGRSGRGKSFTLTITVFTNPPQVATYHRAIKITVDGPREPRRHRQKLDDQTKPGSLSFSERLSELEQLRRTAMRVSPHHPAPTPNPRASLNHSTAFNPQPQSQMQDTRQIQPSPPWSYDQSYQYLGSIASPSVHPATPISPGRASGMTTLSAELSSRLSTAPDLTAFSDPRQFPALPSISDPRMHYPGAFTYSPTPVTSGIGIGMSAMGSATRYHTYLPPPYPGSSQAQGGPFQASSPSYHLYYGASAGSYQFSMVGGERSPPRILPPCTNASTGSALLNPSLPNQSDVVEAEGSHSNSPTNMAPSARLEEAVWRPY
The sequence CCCCCACATCCTGTTTGGTTTGTGGGACACCTCAAC came in with an RUNX1 binding intensity of 849. For the sequence TGCGCCGCGGAACCCGGAAGTGGTCACGGAGCTCGG, the RUNX1 binding intensity is 766. CCACCCACTTCCTGCCCTAGCTAGTGTGGTATTTTT gave an RUNX1 binding intensity of 907. Sequence GCCTGCACCCTAGTTCCGGTGTGGGTGGAGGGGCCG returned an RUNX1 binding intensity of 4050. Turning to ACTTACAAAGGAAGTGACAGAACCACAGAAAAGACC, the RUNX1 binding intensity worked out at 732. On to GGAGGGGCTGGCCGGAAGTGAACCGCAGAGCACGCT, for which the RUNX1 binding intensity came out at 1070.

With GAAGTGAGGTCAGGATGTGGTGGGTGACCCCTGAAA, the RUNX1 binding intensity was 768.

CCAGAGGGCGGAAGTGGGAGCTGCGACCGCGCTCCC registered an RUNX1 binding intensity of 690. The sequence CATCAAGTATTTCCTCACGCAAGCAACCGCATCCAT displayed an RUNX1 binding intensity of 1180. In turn, AGGCGCCGGAAAAACTACATCTCCCACAATCCTCGG came in with an RUNX1 binding intensity of 965. The figure for TGCAATCAGGAAGCCTGCCCCTCTAGAACCACAAAA is 882. Under TACAGCTGGAACGTCCTGTGGTTAACATTCTGCTCT stands 1130; under GTCCCACGCGACTTCCTGCGGGAAACATGGCGGCAT, 771; under ATCTTCCGTAGCAGTCAGGTGTTTTGTGGTTTGCAG, 1490. The figure for CCCCACATCCGGGGGCCGGGGCCGGGCTGTGGGCTT is 739; for AGCCAACAGGAAGCTGCAGAGACTAAACCACAGCAA it is 879.

In turn, TCTGTTCTTCCTTTTCCTGTGCGGTGTGCCCCAAAC had an RUNX1 binding intensity of 1530. Consider AATATACGGTGAGGATGTGGGCAAAAAACAAAGAGG, for which the RUNX1 binding intensity was found to be 809. The figure for CCTGCCTTCCGTCTTCCAGGCAGAACCACAGAGAGG is 1180; for TGCGCCGGGAGGAAGGGCTCCAAAACCACAGGGCGG it is 900; for ACATTTCCTTTTGGTATTTAAAGTAACCACACAGAA it is 1060.

Values taken from the supplement of paper PMC10681739.
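Further: Full-length recombinant human RUNX1 bound to double-stranded 36-bp genomic probes on a high-density microarray, scored as Alexa488 fluorescence per spot via anti-RUNX1 antibody, median of four replicate spots.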
